From PubChem
Hits are enriched below; roughly 14% of the tested compounds scored in any of these assays.
USP8 inh: blocks human USP8 ubiquitin-rhodamine cleavage; 4.2% of 47,000 active; inhibition, % at 20 µM; P40818; purified USP8, Ub-rhodamine cleavage fluorescence, 30 min
USP17 block: human USP17-like deubiquitinase inhibition. inhibition, % at 50 µM. 6.5% of 47,000 active. purified USP17, Ub-rhodamine cleavage fluorescence, 3 h. A8MUK1
Target sequence (A8MUK1 whole entry, looked up): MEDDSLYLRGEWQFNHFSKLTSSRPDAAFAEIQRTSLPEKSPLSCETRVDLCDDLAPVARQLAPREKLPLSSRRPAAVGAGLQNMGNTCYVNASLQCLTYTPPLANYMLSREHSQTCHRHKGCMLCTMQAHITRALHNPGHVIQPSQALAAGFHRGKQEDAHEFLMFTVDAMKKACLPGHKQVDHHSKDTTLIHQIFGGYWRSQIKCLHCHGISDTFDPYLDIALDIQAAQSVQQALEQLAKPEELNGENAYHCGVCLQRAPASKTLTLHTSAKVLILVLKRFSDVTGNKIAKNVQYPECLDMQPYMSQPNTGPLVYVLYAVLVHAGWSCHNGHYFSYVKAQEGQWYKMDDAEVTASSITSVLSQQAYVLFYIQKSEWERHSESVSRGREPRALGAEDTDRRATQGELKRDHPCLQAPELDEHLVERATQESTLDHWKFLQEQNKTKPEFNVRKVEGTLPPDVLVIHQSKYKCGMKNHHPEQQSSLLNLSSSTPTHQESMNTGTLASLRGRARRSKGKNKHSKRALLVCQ
USP10 block: blocks human USP10 ubiquitin-rhodamine cleavage; Q14694; purified USP10, Ub-rhodamine fluorescence, 60 min; inhibition, % at 20 µM; 1.1% of 47,000 active; AID 1645856
USP28 inh: inhibitors of human USP28 deubiquitinase; purified USP28, Ub-rhodamine cleavage fluorescence, 30 min; inhibition, % at 25 µM; 3% of 47,000 active
USP30 block: blocks human USP30 ubiquitin-rhodamine cleavage. Q70CQ3. purified USP30, Ub-rhodamine cleavage fluorescence. inhibition, % at 25 µM. 5.3% of 47,000 active
* = called active by the depositor. Cut-off read from the data, not from the text of the source: active = inhibition above about 30%; inactive = the rest.

Screening Cc1cccc(OCCC(=O)NCc2ccc(S(N)(=O)=O)cc2)c1 returned USP8 inh 0, USP17 block 7, USP10 block 0, USP28 inh 10 and USP30 block 3.
Screening CCC(C)(C)C1CCC2(CC1)N=C(N)Nc1nc3ccccc3n12 (centres undefined) returned USP8 inh 4, USP17 block 11, USP10 block 2, USP28 inh 29 and USP30 block 69*.
For COc1ccc(-c2nc(C#N)c(NCc3ccccc3OC)o2)cc1 the results were USP8 inh 10, USP17 block -8 and USP10 block 9.
For COc1cc(-c2cc3nc(Nc4ccc(F)c(Cl)c4)ccn3n2)cc(OC)c1OC the results were USP8 inh 6, USP17 block 12, USP10 block -5, USP28 inh 0 and USP30 block -9.
For COc1ccc(-c2nc(SCC(=O)Nc3ccc(C(C)=O)cc3)n[nH]2)cc1 the results were USP8 inh 4, USP17 block 54*, USP10 block 2, USP28 inh -1 and USP30 block -1.
COc1ccc(NC(=O)CCN2C(=O)[C@@H]3Cc4ccccc4CN3C2=O)cc1 was read as USP8 inh -21, USP17 block -2, USP10 block 1, USP28 inh -1 and USP30 block 5.
Screening O=C(Nc1cccc(Cl)c1)c1cc(-c2cccnc2)n[nH]1 returned USP8 inh 83*, USP17 block 83*, USP10 block 47*, USP28 inh 55* and USP30 block 47*.
Cc1c(OCC(=O)NCc2ccccc2Cl)ccc2c3c(c(=O)oc12)CCC3 was read as USP8 inh 52*, USP17 block 19, USP10 block 23, USP28 inh 2 and USP30 block 9.
`Cc1cc(OCC(=O)Nc2ccccc2)nc(N2CCCCCC2)n1` gave USP8 inh 21, USP17 block 13, USP10 block 4, USP28 inh 18 and USP30 block 26.
For O=C(O)c1cccc2oc(-c3cccc4oc(-c5ccccc5O)nc34)nc12 the results were USP8 inh 3, USP17 block 46*, USP10 block 7, USP28 inh 22 and USP30 block -2.
`COc1ccccc1CNC(=O)[C@@H]1Cc2c([nH]c3ccccc23)C2c3ccccc3C(=O)N21` (some centres undefined) gave USP8 inh -9, USP17 block -21, USP10 block -2, USP28 inh -22 and USP30 block -107.
Cc1ccc(S(=O)(=O)N2CCN(C(=O)CN3CCc4ccccc43)CC2)c(C)c1 was read as USP8 inh 16, USP17 block 26, USP10 block -5, USP28 inh 10 and USP30 block 4.
Cc1ccc(C(=O)c2cn(CC(=O)Nc3ccccc3)c3ccc(C)cc3c2=O)cc1 was read as USP8 inh 62*, USP17 block 53*, USP10 block 36*, USP28 inh 1 and USP30 block 14.
CCCCNc1ccccc1C(=O)OCc1nnc(-c2cc(-c3ccc(OC)c(OC)c3)nc3ccccc23)o1 was read as USP8 inh 72*, USP17 block 9, USP10 block -4, USP28 inh -9 and USP30 block -37.
Screening O=C(NCc1ccccc1F)c1ccc(Cl)c(S(=O)(=O)N2CCCCC2)c1 returned USP8 inh 5, USP17 block 9, USP10 block 9, USP28 inh 38* and USP30 block 22.
`Cc1cc(O)c2c(=O)c3c(O)cccc3oc2c1O` gave USP8 inh 6, USP17 block 37*, USP10 block 5, USP28 inh 6 and USP30 block 28.
Cc1nc2ccc(NC(=O)Nc3ccccc3F)cc2s1 was read as USP8 inh -9, USP17 block -12, USP10 block -5, USP28 inh 40* and USP30 block -37.
For COC(=O)c1cc2c(ccn2C)n1CC(=O)N1CCN(Cc2ccccc2)CC1 the results were USP8 inh 32*, USP17 block -44, USP10 block -5, USP28 inh -69 and USP30 block -265.
For Cc1ccc(NC(=O)Nc2ccc(C)n(CC(=O)Nc3cc(C)ccc3C)c2=O)cc1 the results were USP8 inh 70*, USP17 block 54*, USP10 block 39*, USP28 inh 30* and USP30 block 65*.
Screening CCCc1nc(C2CN(C(=O)c3cscn3)CCO2)n[nH]1 (centres undefined) returned USP8 inh 9, USP17 block 7, USP10 block -1, USP28 inh 3 and USP30 block 2.
`Cc1cccc(OCC(=O)Nc2ccc3c(c2)NC(=O)CO3)c1` gave USP8 inh 0, USP17 block 41*, USP10 block 2, USP28 inh 4 and USP30 block 12.
For CCOc1ccc2c(c1)c(=O)c(C(=O)c1ccc(C)cc1)cn2CC(=O)Nc1ccc(OC)c(OC)c1 the results were USP8 inh 87*, USP17 block 36*, USP10 block 48*, USP28 inh 40* and USP30 block 70*.
Screening CCc1cc(C(=O)c2ccc(OC)cc2)c(NC(=O)CN2CCCCC2)s1 returned USP8 inh 5, USP17 block 5, USP10 block 5, USP28 inh 19 and USP30 block 74*.
Screening C[C@@H]1C(=O)N2CCN(S(=O)(=O)c3ccccc3Cl)C[C@H]2C(=O)N1C returned USP8 inh -8, USP17 block 10, USP10 block 1, USP28 inh 14 and USP30 block 22.
For Cc1ccc2c(c1)N(C(=O)Cn1cc(S(=O)(=O)N3CCCCCC3)ccc1=O)CCO2 the results were USP8 inh -1, USP17 block 0, USP10 block 0, USP28 inh 1 and USP30 block 16.
Screening O=C(Nc1ccccc1)c1cc(-c2ccncc2)n[nH]1 returned USP8 inh 2, USP17 block -5, USP10 block 3, USP28 inh 24 and USP30 block 24.
`CC(C)CN1CCN(C(=O)C2CCCN(c3cnc4nccnc4c3)C2)CC1` (centres undefined) gave USP8 inh -130, USP17 block -166, USP10 block -6, USP28 inh -148 and USP30 block inactive.
C=C(C/C=C/C(C)(C)O)[C@H]1CC[C@]2(C)[C@@H]1CC[C@@H]1[C@@]3(C)CC[C@H](O)C(C)(C)[C@@H]3CC[C@]12C was read as USP8 inh 2, USP17 block 15, USP10 block 8, USP28 inh 14 and USP30 block 27.
Screening COc1ccccc1NS(=O)(=O)c1cc(NC(=O)CCC(=O)c2ccc(F)cc2)ccc1C returned USP8 inh -19, USP17 block -121, USP10 block -6, USP28 inh -17 and USP30 block -103.
`O=[N+]([O-])c1cccc(-c2nnc(Cc3cc(F)cc(F)c3)o2)c1` gave USP8 inh -118, USP17 block -20, USP10 block 4, USP28 inh 15 and USP30 block 8.
